In PubChem BioAssay (EPA / NIEHS):
Inconclusive results are not listed. The source made the active and inactive calls. How the source made its calls, unless noted: active means hit-call score of the fitted dose curve at least 0.9, where 1 is the maximum; inactive means score below 0.9.

How the values were obtained:
[1] = target: Retinoic acid receptor RXR-alpha (Homo sapiens) (UniProt P19793); experiment: ATG_RXRa_TRANS: Attagene TRANS-FACTORIAL HepG2 Assay for human Retinoid X Receptor alpha (RXRa) (AID 2283012; active means hit-call score of the fitted dose curve at least 0.9, where 1 is the maximum)
Summary of the method: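 Transient transfection of human HepG2 with multiple GAL4-UAS reporter constructs; 24 h compound exposure; total RNA isolated, reverse-transcribed, PCR-amplified, 6-FAM labelled, HpaI-cut, resolved by capillary electrophoresis. Positive-direction fit versus DMSO.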

[2] = target: human Retinoid X Receptor beta (RXRb), RXRB (gene 6257) (UniProt P28702); experiment: ATG_RXRb_TRANS: Attagene TRANS-FACTORIAL HepG2 Assay for human Retinoid X Receptor beta (RXRb) (AID 2283013; active means hit-call score of the fitted dose curve at least 0.9, where 1 is the maximum)
Summary of the method: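 Transfect HepG2 with GAL4-UAS multi-reporter constructs (chimeric NR-Gal4, TRANS format); dose compound 24 h; isolate RNA, RT-PCR, FAM primer extension, HpaI digest; quantify by capillary electrophoresis; positive direction vs DMSO.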

[3] = read-out: E-selectin (Homo sapiens) (UniProt P16581); experiment: BSK_3C_Eselectin: BioMAP Diversity Plus: 3C Assay for Eselectin Biomarker Activity (AID 2283015); settings: primary human endothelial cells (HUVEC); actives raise or lower the signal;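 on outcome: cell surface E-selectin protein quantified by ELISA 24 h after dosing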
Summary of the method: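 Primary human umbilical vein endothelial cells (3C system) were dosed with chemical and cell-surface E-selectin measured by ELISA 24 h later. Bidirectional curve fitting used DMSO as negative control and baseline.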

[4] = read-out: Interleukin-1 alpha (IL1a), IL1A (gene 3552); experiment: BSK_BE3C_IL1a: BioMAP Diversity Plus: BE3C Assay for Interleukin-1 alpha (IL1a) Biomarker Activity (AID 2283016); settings: primary human bronchial epithelial cells; actives raise or lower the signal
Summary of the method: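 BE3C primary human bronchial epithelium; cpd 24 h; IL-1a by ELISA; bidirectional fit vs DMSO; parallel SRB (0.1% SRB, 10% TCA fix, 560 nm) for cytotoxicity.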

[5] = read-out: Monocyte Chemoattractant Protein-1 (MCP1), CCL2 (gene 6347); experiment: BSK_3C_MCP1: BioMAP Diversity Plus: 3C Assay for Monocyte Chemoattractant Protein-1 (MCP1) Biomarker Activity (AID 2283017); settings: primary human endothelial cells (HUVEC); actives raise or lower the signal
Summary of the method: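 Primary human umbilical vein endothelial cells (3C system) were exposed to test chemical for 24 h, after which MCP-1 was quantified by ELISA. Activity was fitted bidirectionally against DMSO as negative control and baseline.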

[6] = read-out: Monocyte Chemoattractant Protein-1 (MCP1), CCL2 (gene 6347); experiment: BSK_4H_MCP1: BioMAP Diversity Plus: 4H Assay for Monocyte Chemoattractant Protein-1 (MCP1) Biomarker Activity (AID 2283018); settings: primary human endothelial cells (HUVEC); actives raise or lower the signal
Summary of the method: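 ELISA read-out of MCP-1 from human vascular endothelial primary cells taken at 24 hours after compound exposure. Activity was fitted in both directions relative to DMSO, which served as negative control.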

[7] = read-out: Human Leukocyte Antigen - DR isotype (HLADR), HLA-DRA (gene 3122); experiment: BSK_3C_HLADR: BioMAP Diversity Plus: 3C Assay for Human Leukocyte Antigen - DR isotype (HLADR) Biomarker Activity (AID 2283019); settings: primary human endothelial cells (HUVEC); actives raise or lower the signal;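 on outcome: ELISA of cell-surface HLA-DR on HUVEC 24 h after dosing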
Summary of the method: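 Primary human umbilical vein endothelial cells (3C system) were dosed with compound and cell-surface HLA-DR was quantified by ELISA at 24 h. Activity was fitted bidirectionally against DMSO as negative control and baseline.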

[8] = read-out: Interleukin-8 (IL8), CXCL8 (gene 3576); experiment: BSK_3C_IL8: BioMAP Diversity Plus: 3C Assay for Interleukin-8 (IL8) Biomarker Activity (AID 2283020); settings: primary human endothelial cells (HUVEC); actives raise or lower the signal
Summary of the method: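 ELISA read-out of IL-8 from human umbilical vein endothelium, measured 24 h after chemical dosing. Activity is expressed relative to DMSO negative control, with both increases and decreases fitted.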

[9] = BSK_3C_SRB: Viability Assessment in the BioMAP Diversity Plus: 3C Assay (AID 2283023); settings: primary human endothelial cells (HUVEC);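 further: fitted both ways against DMSO so a hit may be signal rise or drop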
Summary of the method: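 Primary human umbilical vein endothelial cells in the 3C system were read 24 h after compound dosing. Total protein was stained with 0.1% sulforhodamine B after 10% TCA fixation and read at 560 nm, with bidirectional fitting against DMSO as baseline.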

[10] = read-out: Matrix Metallopeptidase 1 (MMP1), MMP1 (gene 4312); experiment: BSK_BE3C_MMP1: BioMAP Diversity Plus: BE3C Assay for Matrix Metallopeptidase 1 (MMP1) Biomarker Activity (AID 2283024); settings: primary human bronchial epithelial cells; actives raise or lower the signal
Summary of the method: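 Human bronchial epithelial cells (BE3C system) exposed to compound for 24 h; MMP1 then quantified by ELISA. Activity was fitted in both directions relative to DMSO.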

[11] = BSK_3C_Vis: BioMAP Diversity Plus: 3C Assay for Morphology Visualization (AID 2283025); settings: primary human endothelial cells (HUVEC);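 further: fitted both ways so gain or loss versus DMSO counts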;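 on AC50: light microscopy image of cell morphology used as background control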
Summary of the method: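 Chemicals were added to primary human umbilical vein endothelium, cells were incubated 24 h, and morphology was then visualized by light microscopy. Gain or loss of signal was fitted bidirectionally relative to DMSO.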

[12] = read-out: Pselectin, SELP (gene 6403); experiment: BSK_4H_Pselectin: BioMAP Diversity Plus: 4H Assay for Pselectin Biomarker Activity (AID 2283026); settings: primary human endothelial cells (HUVEC); actives raise or lower the signal
Summary of the method: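 ELISA read-out of P-selectin on human umbilical vein endothelium after 24 h of dosing. Values derive from bidirectional fitting relative to DMSO. Parallel SRB protein staining flagged overt cytotoxicity.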

[13] = BSK_4H_SRB: Viability Assessment in the BioMAP Diversity Plus: 4H Assay (AID 2283027); settings: primary human endothelial cells (HUVEC);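 further: cells exposed to compound for 24 h before staining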;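 on AC50: curves fitted both ways versus DMSO so AC50 may be loss or gain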
Summary of the method: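 Human umbilical vein endothelial cells, 24 h after chemical dosing; total protein measured by 0.1% sulforhodamine B staining after 10% TCA fixation, read at 560 nm. Bidirectional fitting against DMSO.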

[14] = BSK_BE3C_SRB: Viability Assessment in the BioMAP Diversity Plus: BE3C Assay (AID 2283028); settings: primary human bronchial epithelial cells;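 on AC50: fitted both ways so AC50 may mark signal gain or loss versus DMSO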
Summary of the method: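 Human primary bronchial epithelial cells were exposed to test chemicals for 24 h. Total protein in parallel cultures was then measured by staining with 0.1% sulforhodamine B after 10% TCA fixation, with absorbance read at 560 nm. Activity was fitted bidirectionally against DMSO.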

[15] = read-out: Thrombomodulin, THBD (gene 7056); experiment: BSK_3C_Thrombomodulin: BioMAP Diversity Plus: 3C Assay for Thrombomodulin Biomarker Activity (AID 2283029); settings: primary human endothelial cells (HUVEC); actives raise or lower the signal
Summary of the method: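 Read-out is ELISA of thrombomodulin on human umbilical vein endothelium 24 h after chemical dosing. Gain or loss of signal is scored relative to DMSO. Overt cytotoxicity is checked in parallel cultures by sulforhodamine B staining.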

[16] = read-out: Urokinase-type plasminogen activator receptor (uPAR), PLAUR (gene 5329); experiment: BSK_4H_uPAR: BioMAP Diversity Plus: 4H Assay for Urokinase-type plasminogen activator receptor (uPAR) Biomarker Activity (AID 2283030); settings: primary human endothelial cells (HUVEC); actives raise or lower the signal
Summary of the method: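 Primary human umbilical vein endothelial cells were exposed to chemical for 24 h before cell-surface uPAR was quantified by ELISA. Activity was fitted bidirectionally against the DMSO negative control baseline.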

[17] = read-out: Vascular endothelial growth factor receptor 2 (Homo sapiens) (UniProt P35968); experiment: BSK_4H_VEGFRII: BioMAP Diversity Plus: 4H Assay for Vascular endothelial growth factor receptor 2 (VEGFR2) Biomarker Activity (AID 2283031); settings: primary human endothelial cells (HUVEC); actives raise or lower the signal
Summary of the method: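 Primary human umbilical vein endothelial cells in the BioMAP 4H system were dosed with test chemical, and 24 h later VEGFRII was measured by ELISA. Activity was fitted bidirectionally against DMSO as negative control and baseline.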

[18] = read-out: Monokine induced gamma interferon (MIG), CXCL9 (gene 4283); experiment: BSK_3C_MIG: BioMAP Diversity Plus: 3C Assay for Monokine induced gamma interferon (MIG) Biomarker Activity (AID 2283021); settings: primary human endothelial cells (HUVEC); actives raise or lower the signal;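 on AC50: MIG protein level measured by immunoassay in the treated endothelial cultures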
Summary of the method: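 Read-out is ELISA detection of MIG on human umbilical vein endothelial cells, taken 24 h after dosing. Gain or loss of signal was scored relative to DMSO controls using bidirectional curve fitting.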

[19] = target: human Vitamin D Receptor (VDR), VDR (gene 7421) (UniProt P11473); experiment: ATG_VDR_TRANS: Attagene TRANS-FACTORIAL HepG2 Assay for human Vitamin D Receptor (VDR) (AID 2283022; active means hit-call score of the fitted dose curve at least 0.9, where 1 is the maximum)
Summary of the method: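 HepG2 cells were transiently transfected with multiple GAL4-UAS reporter units, so signal reflects exogenous chimeric receptor-Gal4 activity. After 24 h compound exposure, reporter mRNA was measured by RT-PCR, fluorescent labelling and capillary electrophoresis, fitted for gain of signal versus DMSO.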

[20] = target: human Thyroid Receptor alpha (THRa1), THRA (gene 7067) (UniProt P10827); experiment: ATG_THRa1_TRANS: Attagene TRANS-FACTORIAL HepG2 Assay for human Thyroid Receptor alpha (THRa1) (AID 2283014; active means hit-call score of the fitted dose curve at least 0.9, where 1 is the maximum)
Summary of the method: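 HepG2 cells transiently transfected with multiplexed GAL4-UAS reporter units for exogenous chimeric THRa1-Gal4; reporter mRNA measured 24 h after dosing by RT-PCR, 6-FAM labelling, HpaI digestion and capillary electrophoresis. Gain-of-signal fitted versus DMSO baseline.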

Chain of Retinoic acid receptor RXR-alpha (Homo sapiens) (P19793 whole entry, looked up, the tested form may be a part): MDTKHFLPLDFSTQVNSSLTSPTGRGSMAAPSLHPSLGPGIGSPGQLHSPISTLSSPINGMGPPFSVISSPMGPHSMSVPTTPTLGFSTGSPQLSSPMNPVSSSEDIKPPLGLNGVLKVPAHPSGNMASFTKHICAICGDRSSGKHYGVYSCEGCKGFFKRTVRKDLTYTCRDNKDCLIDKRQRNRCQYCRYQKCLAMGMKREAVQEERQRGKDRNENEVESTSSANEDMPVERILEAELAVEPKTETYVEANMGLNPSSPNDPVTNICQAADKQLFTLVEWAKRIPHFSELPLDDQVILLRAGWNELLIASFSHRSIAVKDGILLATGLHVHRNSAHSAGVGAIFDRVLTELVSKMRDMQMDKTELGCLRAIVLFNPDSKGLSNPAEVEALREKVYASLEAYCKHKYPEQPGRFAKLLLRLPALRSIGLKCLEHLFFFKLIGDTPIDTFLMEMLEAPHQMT
Chain of E-selectin (Homo sapiens) (P16581 whole entry, looked up): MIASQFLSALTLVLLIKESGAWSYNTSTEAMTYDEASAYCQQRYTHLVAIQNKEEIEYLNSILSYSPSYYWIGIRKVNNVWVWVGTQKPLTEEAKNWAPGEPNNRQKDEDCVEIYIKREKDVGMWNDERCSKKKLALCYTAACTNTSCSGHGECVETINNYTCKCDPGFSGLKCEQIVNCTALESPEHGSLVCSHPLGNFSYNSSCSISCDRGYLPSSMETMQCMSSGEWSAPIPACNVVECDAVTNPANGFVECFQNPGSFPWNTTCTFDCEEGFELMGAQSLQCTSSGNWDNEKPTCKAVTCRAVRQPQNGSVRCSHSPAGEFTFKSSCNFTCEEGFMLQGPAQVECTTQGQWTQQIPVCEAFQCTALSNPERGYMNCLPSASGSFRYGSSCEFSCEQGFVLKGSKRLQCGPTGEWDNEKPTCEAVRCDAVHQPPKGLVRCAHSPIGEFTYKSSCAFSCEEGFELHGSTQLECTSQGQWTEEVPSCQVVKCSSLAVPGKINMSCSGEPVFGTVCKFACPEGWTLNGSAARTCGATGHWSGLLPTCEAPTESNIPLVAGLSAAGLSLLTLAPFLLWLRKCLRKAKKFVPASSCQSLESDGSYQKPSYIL
Chain of human Vitamin D Receptor (VDR), VDR (gene 7421) (P11473 whole entry, looked up, the tested form may be a part): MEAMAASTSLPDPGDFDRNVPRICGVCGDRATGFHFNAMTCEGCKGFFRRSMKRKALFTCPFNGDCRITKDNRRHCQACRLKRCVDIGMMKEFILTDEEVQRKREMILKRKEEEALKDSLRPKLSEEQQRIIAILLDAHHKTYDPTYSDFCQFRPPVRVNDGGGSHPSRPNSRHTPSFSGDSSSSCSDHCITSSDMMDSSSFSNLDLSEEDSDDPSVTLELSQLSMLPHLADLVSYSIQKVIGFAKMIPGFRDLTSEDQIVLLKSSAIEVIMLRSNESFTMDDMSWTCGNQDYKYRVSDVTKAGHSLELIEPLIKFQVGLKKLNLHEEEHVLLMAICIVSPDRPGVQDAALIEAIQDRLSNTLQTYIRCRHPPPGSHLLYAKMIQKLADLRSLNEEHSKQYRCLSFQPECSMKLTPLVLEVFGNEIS
Chain of human Retinoid X Receptor beta (RXRb), RXRB (gene 6257) (P28702 whole entry, looked up, the tested form may be a part): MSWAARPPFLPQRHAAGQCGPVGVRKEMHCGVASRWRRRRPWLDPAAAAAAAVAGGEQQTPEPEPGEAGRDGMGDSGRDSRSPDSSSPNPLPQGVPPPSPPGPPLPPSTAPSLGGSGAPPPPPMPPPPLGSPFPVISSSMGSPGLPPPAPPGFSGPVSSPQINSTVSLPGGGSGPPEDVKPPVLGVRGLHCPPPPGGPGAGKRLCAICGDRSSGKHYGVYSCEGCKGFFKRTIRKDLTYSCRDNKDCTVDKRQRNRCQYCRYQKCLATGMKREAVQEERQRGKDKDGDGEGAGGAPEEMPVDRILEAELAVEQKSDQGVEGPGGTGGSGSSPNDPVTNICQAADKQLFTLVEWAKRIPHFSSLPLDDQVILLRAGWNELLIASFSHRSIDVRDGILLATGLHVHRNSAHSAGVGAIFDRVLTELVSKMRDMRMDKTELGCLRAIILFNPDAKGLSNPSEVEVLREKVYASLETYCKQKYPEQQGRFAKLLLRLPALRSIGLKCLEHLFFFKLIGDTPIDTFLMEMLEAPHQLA
Chain of human Thyroid Receptor alpha (THRa1), THRA (gene 7067) (P10827 whole entry, looked up, the tested form may be a part): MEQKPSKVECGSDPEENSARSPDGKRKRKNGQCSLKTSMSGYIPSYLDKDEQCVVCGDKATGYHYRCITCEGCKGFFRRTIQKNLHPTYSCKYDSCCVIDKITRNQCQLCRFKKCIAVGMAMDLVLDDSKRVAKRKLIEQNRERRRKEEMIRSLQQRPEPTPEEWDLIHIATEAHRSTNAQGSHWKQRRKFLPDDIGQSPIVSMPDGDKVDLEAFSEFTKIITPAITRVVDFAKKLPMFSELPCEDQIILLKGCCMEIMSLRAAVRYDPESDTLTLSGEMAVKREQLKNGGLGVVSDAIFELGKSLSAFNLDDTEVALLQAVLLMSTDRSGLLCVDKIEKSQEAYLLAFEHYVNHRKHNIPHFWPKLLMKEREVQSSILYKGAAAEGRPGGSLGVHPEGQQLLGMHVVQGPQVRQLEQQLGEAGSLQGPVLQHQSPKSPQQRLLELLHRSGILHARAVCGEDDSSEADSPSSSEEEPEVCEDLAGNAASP

CCCCCCCCCCCCCCOS(=O)(=O)O
outcome [1]: inactive
outcome [2]: inactive
outcome [3]: inactive
AC50 [4]: 28.1 µM (active)
outcome [5]: inactive
outcome [6]: inactive
outcome [7]: inactive
outcome [8]: inactive
outcome [9]: inactive
AC50 [10]: 31.8 µM (active)
outcome [11]: inactive
outcome [12]: inactive
outcome [13]: inactive
AC50 [14]: 21.2 µM (active)
AC50 [15]: 33.8 µM (active)
outcome [16]: inactive
outcome [17]: inactive

Cc1c(C)c2c(c(C)c1O)CCC(C)(COc1ccc(CC3SC(=O)NC3=O)cc1)O2 (stereo unspecified)
outcome [1]: inactive
AC50 [3]: 30.3 µM (active)
AC50 [4]: 29.3 µM (active)
AC50 [5]: 30.6 µM (active)
AC50 [6]: 9.95 µM (active)
AC50 [8]: 20 µM (active)
AC50 [18]: 34.2 µM (active)
outcome [19]: inactive
AC50 [9]: 17.3 µM (active)
AC50 [10]: 33.9 µM (active)
AC50 [11]: 20 µM (active)
AC50 [12]: 14 µM (active)
AC50 [13]: 23 µM (active)
AC50 [14]: 28.4 µM (active)
outcome [15]: inactive
outcome [17]: inactive

CN(C)C(=O)NC1(c2ccccc2)CCN(CC[C@@]2(c3ccc(F)c(F)c3)CN(C(=O)c3ccccc3)CCO2)CC1
outcome [1]: inactive
outcome [3]: inactive
outcome [4]: inactive
outcome [5]: inactive
outcome [6]: inactive
outcome [7]: inactive
outcome [8]: inactive
outcome [19]: inactive
outcome [9]: inactive
outcome [10]: inactive
outcome [11]: inactive
outcome [12]: inactive
outcome [13]: inactive
outcome [14]: inactive
outcome [15]: inactive
outcome [17]: inactive

O=C1OC(c2ccc(O)cc2)(c2ccc(O)cc2)c2ccccc21
outcome [1]: inactive
outcome [20]: inactive
outcome [3]: inactive
AC50 [4]: 34.8 µM (active)
AC50 [5]: 14.1 µM (active)
AC50 [6]: 20 µM (active)
AC50 [7]: 31.1 µM (active)
outcome [8]: inactive
AC50 [9]: 28.6 µM (active)
AC50 [10]: 3.97 µM (active)
AC50 [11]: 37.5 µM (active)
AC50 [12]: 30.2 µM (active)
outcome [14]: inactive
outcome [15]: inactive
AC50 [16]: 14.3 µM (active)
outcome [17]: inactive

O=C(O)CN(CC(=O)O)CC(=O)O
outcome [1]: inactive
outcome [2]: inactive
outcome [3]: inactive
outcome [4]: inactive
outcome [5]: inactive
outcome [6]: inactive
outcome [7]: inactive
outcome [8]: inactive
outcome [19]: inactive
outcome [9]: inactive
outcome [10]: inactive
outcome [11]: inactive
outcome [12]: inactive
outcome [13]: inactive
outcome [14]: inactive
outcome [15]: inactive
outcome [17]: inactive

S=c1[nH]c2ccccc2s1
outcome [1]: inactive
outcome [3]: inactive
outcome [4]: inactive
outcome [5]: inactive
outcome [6]: inactive
outcome [7]: inactive
outcome [8]: inactive
outcome [18]: inactive
outcome [19]: inactive
outcome [9]: inactive
outcome [10]: inactive
outcome [11]: inactive
outcome [12]: inactive
outcome [13]: inactive
outcome [14]: inactive
outcome [15]: inactive
outcome [16]: inactive
outcome [17]: inactive

CCC(C)N(C)C(=O)c1cc2ccccc2c(-c2ccccc2Cl)n1 (stereo unspecified)
outcome [1]: inactive
outcome [3]: inactive
outcome [4]: inactive
outcome [5]: inactive
outcome [6]: inactive
outcome [7]: inactive
outcome [8]: inactive
outcome [18]: inactive
outcome [19]: inactive
outcome [9]: inactive
outcome [10]: inactive
outcome [11]: inactive
outcome [12]: inactive
outcome [13]: inactive
outcome [14]: inactive
outcome [15]: inactive
outcome [16]: inactive
outcome [17]: inactive

NC1CCCCC1
outcome [2]: inactive
outcome [20]: inactive
outcome [3]: inactive
outcome [4]: inactive
outcome [5]: inactive
outcome [6]: inactive
outcome [7]: inactive
outcome [8]: inactive
outcome [18]: inactive
outcome [19]: inactive
outcome [9]: inactive
outcome [10]: inactive
outcome [11]: inactive
outcome [12]: inactive
outcome [13]: inactive
outcome [14]: inactive
outcome [15]: inactive
outcome [17]: inactive
